# Laboratory results from PMC4336329 (PLoS ONE, 2015).
# Hit rate of the full screen: of about 310,000 compounds, about 14,000 (4.5%) showed an effect of 50% or more. Effects have a minus sign here. The list comes from a sample in which strong results are over-represented; it also holds similar structures and randomly drawn compounds.
# Target: human ether-à-go-go-related gene (hERG) potassium channel (human, UniProt Q12809)
# Assay: primary screen, population patch clamp on CHO cells stably expressing hERG; higher = less effect of the substance
# 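Note: peak tail current of the secondary pulse compared with the same well before compound.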
# Chain of human ether-à-go-go-related gene (hERG) potassium channel (Q12809 whole entry, looked up): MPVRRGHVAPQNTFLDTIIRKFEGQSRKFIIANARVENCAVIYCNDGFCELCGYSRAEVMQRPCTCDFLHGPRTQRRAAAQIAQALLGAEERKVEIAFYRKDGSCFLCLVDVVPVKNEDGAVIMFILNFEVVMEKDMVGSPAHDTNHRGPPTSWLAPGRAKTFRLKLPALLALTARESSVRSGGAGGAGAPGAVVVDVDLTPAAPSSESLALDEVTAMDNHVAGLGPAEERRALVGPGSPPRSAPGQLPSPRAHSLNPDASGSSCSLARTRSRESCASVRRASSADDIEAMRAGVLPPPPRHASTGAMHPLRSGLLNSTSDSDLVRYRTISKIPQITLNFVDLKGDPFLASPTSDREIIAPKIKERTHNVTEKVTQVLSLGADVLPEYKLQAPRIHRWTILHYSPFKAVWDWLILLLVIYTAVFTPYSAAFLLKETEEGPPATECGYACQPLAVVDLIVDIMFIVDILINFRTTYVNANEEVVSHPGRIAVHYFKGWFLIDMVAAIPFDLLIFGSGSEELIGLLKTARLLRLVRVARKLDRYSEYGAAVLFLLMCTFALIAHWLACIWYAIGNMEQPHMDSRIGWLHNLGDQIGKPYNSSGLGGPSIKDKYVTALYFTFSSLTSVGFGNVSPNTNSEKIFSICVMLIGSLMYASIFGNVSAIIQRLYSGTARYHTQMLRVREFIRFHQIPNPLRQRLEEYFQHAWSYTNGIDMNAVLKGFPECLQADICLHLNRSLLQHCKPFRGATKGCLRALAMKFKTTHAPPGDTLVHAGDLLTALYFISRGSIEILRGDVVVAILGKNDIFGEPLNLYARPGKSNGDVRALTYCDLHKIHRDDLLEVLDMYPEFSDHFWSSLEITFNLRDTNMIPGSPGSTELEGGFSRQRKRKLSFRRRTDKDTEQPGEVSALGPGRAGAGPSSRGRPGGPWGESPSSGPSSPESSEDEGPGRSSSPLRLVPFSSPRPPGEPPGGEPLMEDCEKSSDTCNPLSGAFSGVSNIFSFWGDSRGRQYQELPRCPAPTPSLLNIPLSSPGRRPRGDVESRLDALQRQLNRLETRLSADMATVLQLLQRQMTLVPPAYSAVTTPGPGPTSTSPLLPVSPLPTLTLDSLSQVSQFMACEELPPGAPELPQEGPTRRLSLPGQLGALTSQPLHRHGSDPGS
row,SMILES,"hERG current change (%, negative = inhibition) at 10uM [%]"
1,CC(CC(=O)N1CCN(S(=O)(=O)c2ccccc2)CC1)n1cncn1 (centres unmarked),20.1
2,C/C(=N\NC(=S)NCc1ccccc1)c1ccc(Br)cc1,22.8
3,CCN(C(=S)Nc1ccc(C(C)=O)cc1)C1CCCCC1,3.5
4,CCOc1ccc2nc(N3CCC(C(=O)N4CCN(C(=O)c5ccco5)CC4)CC3)sc2c1,-81.7
5,Br.COc1ccc(-c2csc(CCN3N=C(C)CC3=O)n2)cc1,12.7
6,O=C(/C=C/c1ccc([N+](=O)[O-])cc1)NCCc1ccccc1,-14.4
7,O=C(Nc1ccc(N2CCCC2)cc1)c1cc2ccccc2o1,20.4
8,N=c1c(C(=O)NCc2ccc3c(c2)OCO3)cc2c(=O)n3ccccc3nc2n1Cc1cccnc1,-80.4
9,O=C(CCCNC(=O)c1ccc(Cl)cc1)Nc1ccccc1F,7
10,NS(=O)(=O)c1cccc(NC(=O)CC2(CC(=O)O)CCCC2)c1,33.9
11,COc1ccc(C(=O)N/N=C/c2ccc(N3CCOCC3)s2)cc1OC,11.6
12,Cc1cccnc1NC(=O)c1cccc(S(=O)(=O)NCc2ccccc2)c1,-14.9
13,CCc1ccc(-c2cc(C(=O)N/N=C/c3ccccn3)[nH]n2)cc1,-41.7
14,Cc1noc(C)c1S(=O)(=O)N1CCCC(C(=O)NCc2ccccn2)C1 (centres unmarked),3.78
15,Nn1c(SCc2ccc(Br)cc2)nnc1-c1ccccn1,17.5
16,COc1ccc(Cn2nnnc2CN2CCC(O)(c3ccc(F)cc3)CC2)cc1,-14.5
17,CC(C)n1c(N2CCN(C(=O)c3cccs3)CC2)nc2ccccc21,-49.2
18,Cc1ccc(OCCC(=O)O)cc1,13.4
19,COc1ccc(CNCCC(c2ccc(OC)cc2)c2ccccc2OC)cc1 (centres unmarked),-74.2
20,CC1CCN(c2nc3ccccc3nc2C(C#N)C(=O)OC2CCCCC2)CC1 (centres unmarked),11.3
21,COCCCNC(=O)Cn1cnc2sc(C)c(S(=O)(=O)N3CC(C)CC(C)C3)c2c1=O (centres unmarked),-0.637
22,CCOc1ccc(/C=C2\SC(=S)N(N3C(=O)C4CC4C3=O)C2=O)cc1 (centres unmarked),15.4

row,SMILES,"hERG current change (%, negative = inhibition) at 10uM [%]"
1,Cc1csc2ncc(C(=O)NCCC(c3ccccc3)c3ccccc3)c(=O)n12,-0.968
2,O=C(NC1CC1)C1CCN(C2CCN(C(=O)c3ccc(C(F)(F)F)cc3)CC2)CC1,-56.4
3,CC[C@H](C)[C@H](NC(=O)OCc1ccccc1)C(=O)OCC(=O)N(C)CC(=O)Nc1ccccc1Cl,-64.5
4,Cc1cc(NC(=O)/C=C/c2ccccc2)c(C(C)C)cc1O,10.7
5,CC(C)=C1C2CCC1C1C(=O)N(c3nc(-c4ccccc4)c(C)s3)C(=O)C21 (centres unmarked),-2.93
6,O=C(CSc1nnc(COc2ccc(Br)cc2)o1)N1CCOCC1,-17
7,CCOC(=O)c1ccccc1CN1C(=O)c2ccccc2S1(=O)=O,-11.1
8,CCCCOc1cc(C(=O)OCCN(CC)CC)ccc1N.Cl,-53.6
9,COc1ccc2nc(C)cc(Nc3cccc(C(=O)O)c3)c2c1,21.7
10,Cc1ccc2nc(C)c(C)nc2c1N,8.1
11,Cn1c(=O)c2c(ncn2CC(=O)N2CCN(c3cccc(Cl)c3)CC2)n(C)c1=O,-64.2
12,OCc1ccccc1SSc1ccccc1CO,14.5
13,Cc1nc(N2CCN(Cc3ccc(Cl)cc3)CC2)c2oc3ccccc3c2n1,-19.3
14,CCOC(=O)c1c(C)[nH]c(C)c1S(=O)(=O)N1CCN(C(=O)c2ccco2)CC1,16.5
15,Cc1ccc(CNS(=O)(=O)c2ccc3c(c2)NC(=O)C(C)S3)cc1 (centres unmarked),-1.22
16,Cc1cccc(NC2=NC(C)(C)N=C(N)N2)c1C,16.5
17,CCCCP(=O)(CCCC)Cc1ccccc1,15.3
18,CCCCn1c(-c2cccc(C)c2)nc2cc3[nH]c(=O)c(C(C)C)nc3cc21,0.235
19,COCCN1CCN(C(=O)c2cc(COc3cc(C)ccc3C)on2)CC1,1.06
20,Cc1ccc(CC(=O)N2CCN(c3ccc([N+](=O)[O-])cc3)CC2)cc1,-62.1
21,O=c1c2[nH]c3ccc(F)cc3c2ncn1CCCn1ccnc1,-61.1
22,O=S(=O)(NCc1ccccn1)c1ccccc1,-2.19

row,SMILES,"hERG current change (%, negative = inhibition) at 10uM [%]"
1,CCOC(=O)C1CCCN(Cc2cn[nH]c2-c2ccc(F)cc2F)C1 (centres unmarked),-2.03
2,COc1ccc(-n2nc(C(=O)NCC(=O)NCCCN3CC(C)CC(C)C3)c3ccccc3c2=O)cc1 (centres unmarked),-37.2
3,O=c1cc(N2CCCCC2)c(-c2ccccc2)nn1Cc1ccc(Cl)cc1,-1.99
4,COc1ccc(C(=O)N2CCN(c3ccc(C)cc3C)CC2)cc1OC,-68.5
5,N#C/C(=C\c1ccc(C#N)cc1)C(=O)c1ccccc1,10.7
6,COc1ccc(N(CC(=O)Nc2cccc(C(C)=O)c2)S(C)(=O)=O)cc1OC,-10.5
7,O=C(CN1CCN(C(=O)c2cccc(-n3cnnn3)c2)CC1)Nc1ccccc1Cl,-90.3
8,COCCOC(=O)C1=C(C)OC(N)=C(C#N)C1c1ccc2c(c1)OCO2 (centres unmarked),-0.292
9,CNS(=O)(=O)Cc1ccc2[nH]cc(CCN(C)C)c2c1,10.6
10,CNC(=O)c1cc(S(=O)(=O)Nc2ccc3c(c2)OCO3)ccc1C,4.42
11,CN(C)/C=N/c1sccc1C(N)=O,6.62
12,CCN(c1ccccc1)S(=O)(=O)c1ccc(Oc2ccc(C(C)=O)cc2OC)nc1,-26.2
13,CCCCCCn1c(SCC(=O)OC)nc2c1c(=O)[nH]c(=O)n2C,-70.1
14,Cc1cccc(NC(=O)CSc2nnc(C)c(C)n2)c1,15.3
15,COc1ccc(CCN(C)C(=O)c2oc3ccccc3c2C)cc1OC,-0.562
16,CN(CC(=O)NCCCN1CCOCC1)S(=O)(=O)c1ccc(F)cc1,15.4
17,O=[N+]([O-])c1ccc(OCCn2cnc3ccccc32)cc1,-68.1
18,O=C(Nc1ccccc1)N1CCN(Cc2ccccc2)CC1.O=C(O)C(=O)O,11.9
19,O=C(NN1C(=O)c2ccccc2NC1c1ccc([N+](=O)[O-])o1)c1ccccc1 (centres unmarked),-9.78
20,CC(C)(C)c1nc2ccc(NS(=O)(=O)c3ccc(F)c(F)c3F)cc2[nH]1,10.6
21,Cc1ccc2c(CC(=O)Nc3ccc(N4CCN(C)CC4)cc3C)coc2c1,-72.8
22,O=C(NCCc1ccccc1)c1ccc(CS(=O)(=O)c2ccc(Cl)cc2)o1,-2.15

row,SMILES,"hERG current change (%, negative = inhibition) at 10uM [%]"
1,Cc1cc(C)cc(SCc2noc(C(=O)NCCCN3CCOCC3)c2C(=O)NCCCN2CCOCC2)c1,-30.4
2,Cc1ccc(CN2CCN(C(=O)CCN3C(=O)c4ccccc4C3=O)CC2)cc1,-55.4
3,COC(=O)c1ccc(S(=O)(=O)N2CCC(c3nc4ccccc4o3)CC2)cc1,1.99
4,O=[N+]([O-])c1ccc(S(=O)(=O)Nc2ccc(-c3ccc(N4CCCC4)nn3)cc2)cc1,-8.67
5,Cc1cc(C)c(NC(=O)CSc2nnc(-c3ccco3)n2N)c(C)c1,-14.9
6,O=C(O/N=C1\CCCc2ccccc21)C1CC1,14.4
7,CC(/C=C/c1ccco1)=N\NC(=O)CNc1cccc(C)c1,18.1
8,O=C(CN1CCN(c2ccccn2)CC1)NCCc1ccccc1,-9.55
9,COc1ccc(C)cc1S(=O)(=O)N1CCN(C/C=C/c2ccccc2)CC1,-23.8
10,Cc1ccc(N2C(=O)C(NC(=O)c3ccccc3F)(C(F)(F)F)C3=C2CC(C)(C)CC3=O)cc1 (centres unmarked),6.43
11,CC(C#N)(NC(=O)CN1CCN(S(=O)(=O)c2ccccc2Cl)CC1)C1CC1 (centres unmarked),5.18
12,CCN(CC)CCOc1ccc2c(c1)C(=NO)c1cc(OCCN(CC)CC)ccc1-2.Cl,-16.4
13,Br.CC1CC(C)CN(CC(=O)c2ccc(OC(F)F)cc2)C1 (centres unmarked),-91.5
14,O=C(CCCn1ncn2c(cc3occc32)c1=O)NCc1cccc(Cl)c1,-61.3
15,Cc1ccccc1NC(=S)Nc1ccc(Br)cc1,-6.93
16,COc1ccc2oc(C(=O)N(C)CCOc3ccccc3)c(C)c2c1,-28.9
17,CCOCC(=O)Nc1ccc(S(=O)(=O)NCCc2ccccc2)cc1,-22.9
18,COc1cccc(NC(=O)CSc2nc(C3CC3)nc3ccccc23)c1,4.75
19,CCO[C@@H]1OC(C(=O)O)=C[C@H](C)[C@H]1CCCO,20.7
20,CCNc1nc(NC(C)C)nc(N2CC(=O)N(CC(=O)OCC)C2=N)n1,-13.9
